Results taken from PubChem BioAssay.
Activity calls are given as the source filed them. Unless noted, no rule for the calls is given here.

Assays:
[1] = HepG2 liver cancer cell viability effects, profiling panel, resazurin fluorescence, 24 h, PK04 Diversity Set (AID 1172); conditions: higher = more signal; also: test concentration not given here
[2] = basal S. cerevisiae growth modulation, no modifier, primary screen, OD600, strain BY4716, 24 h, basal condition (AID 1173); conditions: OD600, 24 h, higher = more signal, called active from +8 up or from −8 down
[3] = MM1S myeloma cell viability, profiling panel, resazurin fluorescence, basal, 24 h, PK04 Diversity Set (AID 1174); conditions: higher = more signal, called active from +8 up or from −8 down;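 also: MM1S multiple myeloma cell line; test concentration not given here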
[4] = molecular target: Dihydroorotate dehydrogenase (quinone), mitochondrial (Plasmodium falciparum (isolate 3D7)) (UniProt Q08210); assay: PfDHODH enzyme inhibitors, primary screen, biochemical, C-terminal His tag, absorbance 600 nm (AID 1175); conditions: DCIP absorbance 600 nm, higher = more signal, called active from +8 up or from −8 down;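 also: recombinant parasite enzyme with a five histidine tag at its C terminus; test concentration not given here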
[5] = P. aeruginosa biofilm formation inhibitors, primary screen, strain PAO1, LB-PBS medium, absorbance 600 nm (AID 1176); also: test concentration not given here; conditions: P. aeruginosa PAO1 growth/biofilm, A600, 12 h; higher = more signal
[6] = S. cerevisiae RM11-1a growth modifiers, primary screen, strain RM11-1a, OD600, basal, 24 h (AID 1177); conditions: OD600, 24 h, higher = more signal, called active from +8 up or from −8 down;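 also: cultures grown under basal conditions with no added stressor; test concentration not given here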
[7] = E. coli acrAB mutant growth effects, primary screen, E. coli filamentation inducers, strain DRC39, OD650, 24 h (AID 1178); conditions: higher = more signal, called active from +8 up or from −8 down;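 also: growth measured as culture turbidity by optical density at 650 nm; test concentration not given here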
[8] = E. coli acrAB mutant growth effects, primary screen, E. coli filamentation inducers, strain DRC39, OD650, 48 h (AID 1179);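 also: screen aims at cell division blockers that make cells filament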; conditions: E. coli DRC39 delta-acrAB growth, higher = more signal, called active from +8 up or from −8 down
[9] = RPMI8226 myeloma cell viability, profiling panel, resazurin fluorescence, basal, 24 h, PK04 Diversity Set (AID 1180); conditions: higher = more signal;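 also: RPMI8826 multiple myeloma cell line at 5000 cells per well; test concentration not given here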
[10] = molecular target: E3 ubiquitin-protein ligase XIAP (Homo sapiens) (UniProt P98170); assay: XIAP binders, primary screen, biophysical, small-molecule microarray, fluorescence 635 nm (AID 1181); conditions: small-molecule microarray binding, higher = more signal;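 also: score merges 667 nm emission and signal to noise over triplicate slides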
Sequence of E3 ubiquitin-protein ligase XIAP (Homo sapiens) (P98170 whole entry, looked up): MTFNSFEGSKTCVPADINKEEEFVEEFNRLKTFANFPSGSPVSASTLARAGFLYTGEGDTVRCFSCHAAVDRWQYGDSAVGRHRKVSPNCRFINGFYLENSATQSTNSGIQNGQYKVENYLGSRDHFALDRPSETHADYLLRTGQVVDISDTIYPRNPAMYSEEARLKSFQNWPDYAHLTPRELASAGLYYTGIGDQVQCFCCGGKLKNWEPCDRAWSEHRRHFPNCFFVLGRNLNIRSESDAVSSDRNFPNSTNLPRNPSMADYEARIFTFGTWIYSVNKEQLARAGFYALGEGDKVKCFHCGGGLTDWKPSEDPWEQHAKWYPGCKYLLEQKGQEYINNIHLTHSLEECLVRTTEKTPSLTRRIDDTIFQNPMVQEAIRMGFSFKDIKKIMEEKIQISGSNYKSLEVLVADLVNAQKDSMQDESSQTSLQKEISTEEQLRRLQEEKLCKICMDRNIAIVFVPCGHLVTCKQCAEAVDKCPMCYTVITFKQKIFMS

Sequence of Dihydroorotate dehydrogenase (quinone), mitochondrial (Plasmodium falciparum (isolate 3D7)) (Q08210 whole entry, looked up): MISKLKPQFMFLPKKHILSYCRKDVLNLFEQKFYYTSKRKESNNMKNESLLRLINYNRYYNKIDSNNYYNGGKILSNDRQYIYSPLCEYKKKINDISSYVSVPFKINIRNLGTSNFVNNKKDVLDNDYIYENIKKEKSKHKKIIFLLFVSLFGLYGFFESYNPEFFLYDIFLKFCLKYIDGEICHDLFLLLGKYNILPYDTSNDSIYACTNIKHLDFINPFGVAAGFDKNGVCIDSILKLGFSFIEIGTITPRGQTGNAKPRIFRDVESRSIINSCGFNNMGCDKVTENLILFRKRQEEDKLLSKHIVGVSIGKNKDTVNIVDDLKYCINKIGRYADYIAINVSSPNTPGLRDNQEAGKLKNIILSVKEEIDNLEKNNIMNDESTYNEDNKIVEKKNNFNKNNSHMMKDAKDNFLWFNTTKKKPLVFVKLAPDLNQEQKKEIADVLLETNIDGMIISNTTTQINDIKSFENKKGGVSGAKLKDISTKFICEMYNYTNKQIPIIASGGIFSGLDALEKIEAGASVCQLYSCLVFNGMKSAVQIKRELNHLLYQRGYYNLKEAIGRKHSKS

Row | SMILES | z-score [1] | z-score [2] | z-score [3] | composite z-score [4] | z-score [5] | z-score [6] | z-score [7] | z-score [8] | z-score [9] | composite z-score [10]
1 | CCOC(=O)C1=CC[C@@H](c2cccc(Br)c2)N(S(=O)(=O)c2ccc(C)cc2)[C@H]1c1ccc([N+](=O)[O-])cc1 | 0.157 | 0.25 (inactive) | -0.343 (inactive) | -1.26 (inactive) | 0.449 (inactive) | -0.403 (inactive) | -0.837 (inactive) | -0.0589 (inactive) | -1.14 | -0.27
2 | O=C1OCCC=C[C@H]2OC34C=CCN(Cn5nnc6ccccc65)C(=O)[C@H]3N(CCCCCO)C(=O)[C@@H]4C12 (stereo not given in full) | -0.444 | 0.994 (inactive) | 0.241 (inactive) | -0.951 (inactive) | -0.0432 (inactive) | 0.137 (inactive) | 0.672 (inactive) | 0.774 (inactive) | 0.618 | -0.0943
3 | CCN(CC)c1ccc(N2CC=CC34O[C@@H]5/C=C\CCCOC(=O)C5[C@H]3C(=O)N(CCCCCCO)[C@@H]4C2=O)cc1 (stereo not given in full) | -0.574 | -1.14 (inactive) | 0.93 (inactive) | -2.09 (inactive) | -0.869 (inactive) | -1.78 (inactive) | 0.318 (inactive) | 0.901 (inactive) | 0.79 | -0.083
4 | C[N+](C)(C)CCCCNC(=O)[C@H]1C[C@H]2C(=O)NCC(=O)N2[C@H]1c1ccc(O)cc1 | -0.103 | 0.105 (inactive) | -0.511 (inactive) | -29.2 (active) | 0.28 (inactive) | -0.279 (inactive) | 0.703 (inactive) | 1.35 (inactive) | -0.253 | -0.17
5 | O=C(Nc1cc(Br)ccc1C(=O)NCc1cccc(O)c1)c1ccccc1 | -1.11 | -0.887 (inactive) | -0.407 (inactive) | 0.591 (inactive) | 0.034 (inactive) | 0.659 (inactive) | 1.45 (inactive) | 1.06 (inactive) | -0.565 | 0.41
6 | COC(=O)c1c(CC[C@@H](CO)NC(=O)N[C@@H](C)Cn2cc(C3(O)CCCC3)nn2)oc(C(C)=O)c1C(=O)OC | -1.1 | -0.724 (inactive) | -0.345 (inactive) | -3.31 (inactive) | 0.0793 (inactive) | -0.429 (inactive) | -0.0257 (inactive) | -0.687 (inactive) | -0.88 | -0.184
7 | COC(=O)[C@]1(Cc2ccccc2CN=[N+]=[N-])N=C(c2ccc(OCCCO)cc2)O[C@@H]1c1ccccc1CN=[N+]=[N-] | -1.27 | 0.803 (inactive) | -3.36 (inactive) | 1.36 (inactive) | 3.93 (inactive) | 2.92 (inactive) | 2.1 (inactive) | 1.6 (inactive) | -4.23 | -0.0025
8 | O=C1O[C@H](c2ccccc2)[C@H](c2ccccc2)N2[C@H]1[C@@H](C(=O)N1CCCCCCC1)[C@]1(C(=O)Nc3ccc(C#CCCO)cc31)[C@H]2c1ccc(OCCO)cc1 | 1.08 | 0.905 (inactive) | 0.332 (inactive) | 0.521 (inactive) | 0.0568 (inactive) | -0.0365 (inactive) | 0.136 (inactive) | -0.656 (inactive) | 0.543 | 2.52
9 | COCC(=C=CC[C@@H](O)c1ccccc1OCCO)C[C@@H](O)c1ccccn1 | -0.415 | -1.42 (inactive) | -0.249 (inactive) | -10.8 (active) | 0.354 (inactive) | -0.572 (inactive) | -0.268 (inactive) | -0.268 (inactive) | -0.348 | -0.0541
10 | C[C@@]1([C@@H](NC(=O)c2cccs2)c2ccc(-c3ccccc3)cc2)C[C@H]1C1CCCCC1 | 0.133 | 0.774 (inactive) | -0.0911 (inactive) | -3.3 (inactive) | 2.3 (inactive) | 0.548 (inactive) | 0.0767 (inactive) | -0.483 (inactive) | 0.689 | 0.246
11 | CC(C)C(CO)N1C(=O)[C@@H]2[C@H]3C(=O)OCC=C[C@H]3OC23C=CCN(CCN2CCOCC2)C(=O)[C@@H]13 (stereo not given in full) | -0.173 | 0.306 (inactive) | -0.505 (inactive) | 0.395 (inactive) | -0.814 (inactive) | 1.21 (inactive) | -0.934 (inactive) | -1.06 (inactive) | -0.371 | -0.518
12 | C=CCOC(=O)[C@H]1[C@@H]2C(=O)O[C@@H](c3ccccc3)[C@@H](c3ccccc3)N2[C@@H](c2ccc(OCCOC(=O)[C@H]3C[C@H]4C(=O)N[C@@H](CCCCN(C)C)C(=O)N4[C@H]3c3ccc(O)cc3)cc2)[C@]12C(=O)Nc1ccccc12 | 0.569 | -2.35 (inactive) | 0.95 (inactive) | 0.279 (inactive) | -0.723 (inactive) | 0.719 (inactive) | 0.172 (inactive) | -0.739 (inactive) | 0.828 | 0.0425
13 | O=C1N(CCS(=O)(=O)c2ccccc2)c2ccccc2[C@H]2OC(c3ccc(OCCCO)cc3)=N[C@@]12CCS(=O)(=O)c1ccccc1 | 0.248 | 2.94 (inactive) | 0.685 (inactive) | 0.761 (inactive) | 0.591 (inactive) | 3.96 (inactive) | 2.37 (inactive) | 1.04 (inactive) | 0.488 | 0.0197
14 | CCC[C@@H]1C[C@@]1(CCC)[C@@H](NC(=O)c1cccs1)c1ccc(Cl)cc1 | 1.82 | -0.779 (inactive) | 1.19 (inactive) | -0.118 (inactive) | 0.852 (inactive) | 0.235 (inactive) | 0.279 (inactive) | 0.372 (inactive) | 2.95 | -0.193
15 | CCCNC(=O)[C@@]1(Sc2ccc(C)cc2)CC(=O)N(Cc2ccccc2)[C@@H]1c1ccc(CO)cc1I | -0.38 | -2.59 (inactive) | -3.26 (inactive) | -11.5 (active) | 1.14 (inactive) | -0.598 (inactive) | 0.214 (inactive) | 0.0547 (inactive) | -2.81 | 0.0471
16 | COCCCNC(=O)[C@@]1(Cc2ccccc2CN=[N+]=[N-])N=C(c2ccc(OCCCO)cc2)O[C@H]1c1ccccc1N=[N+]=[N-] | -0.208 | -0.255 (inactive) | -1.18 (inactive) | 1.13 (inactive) | 0.413 (inactive) | 0.587 (inactive) | 1.86 (inactive) | 1.08 (inactive) | -2.65 | -0.0592
17 | CCOC(=O)C1=CC[C@@H](c2ccc(N(CC)CC)cc2)N(S(=O)(=O)c2ccc(C)cc2)[C@H]1c1ccc([N+](=O)[O-])cc1 | -0.407 | -0.0341 (inactive) | -0.095 (inactive) | -0.719 (inactive) | 0.698 (inactive) | -0.101 (inactive) | -0.19 (inactive) | -0.0619 (inactive) | -1.06 | -0.0143
18 | CC(C)CCC[C@@H](C)[C@H]1CC[C@@]2(C)C3=C(CC[C@]12C)[C@@]1(C)CC[C@H](OC(=O)C(C)(C)C)C(C)(C)C1CC3 (stereo not given in full) | 0.411 | -0.743 (inactive) | 0.0609 (inactive) | -2.48 (inactive) | 1.65 (inactive) | -4.69 (inactive) | 1.41 (inactive) | -0.805 (inactive) | 0.662 | 0.0356
19 | C=C[C@H](C)[C@H](OC(=O)Nc1ccc(SC)cc1)c1ccc(O)c2ccccc12 | -1.13 | -18.5 (active) | -3.69 (inactive) | -2.47 (inactive) | 0.802 (inactive) | -3.62 (inactive) | -1.46 (inactive) | -1.6 (inactive) | -2.55 | 0.0528
20 | Cc1ccccc1C(O)C1C=CC2C(=O)N(C)C(=O)C2N1Nc1ccc([N+](=O)[O-])cc1[N+](=O)[O-] (stereo not given) | -0.138 | 1.09 (inactive) | -0.729 (inactive) | -0.286 (inactive) | 0.186 (inactive) | 0.446 (inactive) | -0.456 (inactive) | -0.401 (inactive) | -0.963 | -0.0172
21 | C[C@H]1ON(c2ccccc2)[C@@H](c2ccccc2)[C@@H]1C(=O)N1C(=O)OC[C@@H]1c1ccccc1 | 0.565 | 0.551 (inactive) | 0.715 (inactive) | -0.199 (inactive) | -0.189 (inactive) | 1.5 (inactive) | 0.259 (inactive) | -0.0075 (inactive) | 0.942 | -0.123
22 | C=CCNC(=O)[C@H]1[C@@H]2C(=O)O[C@@H](c3ccccc3)[C@@H](c3ccccc3)N2[C@@H](c2ccc(O)cc2)[C@]12C(=O)N(C(=O)OCCOC)c1ccc(C#CC3(O)CCCCCC3)cc12 | -0.0051 | -0.897 (inactive) | 0.221 (inactive) | 0.157 (inactive) | 0.806 (inactive) | 2.27 (inactive) | 0.665 (inactive) | 0.951 (inactive) | 0.41 | 0.0479
23 | COc1ccc([Si](C)(C)[C@@H]2[C@@H](CCO)O[C@]3(C(=O)N(Cc4ccc(N5C(=O)c6ccccc6Oc6ccccc65)cc4)c4ccccc43)[C@H]2C)cc1 | 0.0213 | 2.15 (inactive) | -0.848 (inactive) | -0.343 (inactive) | 2.88 (inactive) | 4.38 (inactive) | 0.365 (inactive) | -0.275 (inactive) | -3.07 | -0.203
24 | CN1C(=O)C2C=CC(C(O)COCc3ccccc3)N(Nc3ccccc3)C2C1=O (stereo not given) | 0.425 | -0.396 (inactive) | -0.825 (inactive) | -0.284 (inactive) | -0.0346 (inactive) | 0.328 (inactive) | -0.925 (inactive) | 0.0813 (inactive) | 0.182 | 0.267
25 | C=C(/C(=C/C[C@@H](OC(C)=O)c1ccccc1OCCO)c1cnc2ccccc2c1)C(C)C | -1 | -1.34 (inactive) | -0.601 (inactive) | -5.68 (inactive) | 0.108 (inactive) | 0.29 (inactive) | -0.997 (inactive) | -0.667 (inactive) | -0.267 | -0.102
